The text below walks through data of the supplement of paper PMC7366291.

Holding throughout (details): 25 µM; exposure: 24-48 hpf
In assay [1] the test system is Danio rerio Tg(wt1b:EGFP) embryo, pronephros. Put plainly: glomerular separation, fold change vs DMSO control; higher = glomeruli further apart (abnormal). The gist of the method: (§1)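 Dechorionated Tg(wt1b:EGFP) zebrafish embryos were exposed to 25 μM compound in 0.5% DMSO, HEPES-buffered E3 with 0.003% PTU, from 24 to 48 hpf at 28.5°C. Pronephroi were imaged dorsally in agarose-filled 96-well plates (470 nm, 10 z-slices). On maximum projections, 16 reference points were set manually in Fiji and a macro computed distances and angles. Values more than 2 SD from the feature mean were excluded. Each feature is a fold change relative to the mean of same-day DMSO controls.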

Assay [2] has the same test system. Put plainly: glomerular width (mean of left and right), fold change vs DMSO control; higher = wider glomerulus. The gist of the method: as §1
For assay [3] the test system is unchanged. Put plainly: fraction of imaged embryos annotated as normal kidney; higher = less nephrotoxic; extreme values may be limits of the assay. The gist of the method: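 Dechorionated Tg(wt1b:EGFP) zebrafish embryos were exposed in 12-well plates to 25 μM compound in 0.5% DMSO, 5 mM HEPES-buffered E3 with 0.003% PTU, from 24 to 48 hpf at 28.5°C. Tricaine-anaesthetised larvae were oriented dorsally in agarose-filled 96-well plates, and pronephroi were imaged by widefield fluorescence (470 nm, 10 z-slices). Each embryo was manually annotated from maximum projections. The read-out is the fraction of embryos per treatment assigned to the normal-kidney category.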

The test system is the same in assay [4]. Put plainly: pronephric angle neck segment to proximal convoluted tubule (mean of left and right), fold change vs DMSO control; higher = larger pronephric angle. In short, it runs like this:
as §1

Counter-ions that a name gives are not always drawn. ± gives the standard deviation or the standard deviation of the averaged measurements.

In assay [1], `Cc1cccc(CN2CCN(C(c3ccccc3)c3ccc(Cl)cc3)CC2)c1` (stereo not given) [Meclozine dihydrochloride] came in with a glomerular separation of 1.25 ± 0.33. Also, the glomerular width in assay [2] is 0.93 ± 0.015. The “fraction of imaged embryos annotated as normal kidney” value (from here on “fraction of imaged embryos annotated”) in assay [3] is 0.417. For the same molecule, the “pronephric angle neck segment” value in assay [4] turned out to be 1.03 ± 0.073.
Consider `Nc1ncnc2c1ncn2C1OC(COP(=O)(O)O)C(O)C1O` (stereo not given) [Adenosine 5'-monophosphate monohydrate], for which, in assay [1], the glomerular separation was found to be 0.936 ± 0.26. Also, the glomerular width in assay [2] was 1.029 ± 0.0059. For the same molecule, the “fraction of imaged embryos annotated” value in assay [3] was 0.917. Also, the “pronephric angle neck segment” value in assay [4] came to 0.9657 ± 0.0086.
For the molecule `CN(C)CC/C=C1/c2ccccc2Sc2ccc(Cl)cc21` [Chlorprothixene hydrochloride], the glomerular separation in assay [1] came out at 0.89 ± 0.23. For the same molecule, the glomerular width in assay [2] turned out to be 1.034 ± 1.4e-05. In assay [3], the “fraction of imaged embryos annotated” value is 0.727. Moreover, the “pronephric angle neck segment” value in assay [4] turned out to be 1.04 ± 0.074.
For `C[N+](C)(CCOc1ccccc1)Cc1ccccc1.O=C([O-])c1cc2ccccc2cc1O` [Bephenium hydroxynaphthoate], in that order: 2.05 ± 0.8, 0.9959 ± 0.0015, 0.583 and 1.17 ± 0.053.
`CCCNC(=O)NS(=O)(=O)c1ccc(Cl)cc1` [Chlorpropamide] had a glomerular separation in assay [1] of 1.09 ± 0.39. Besides, the glomerular width in assay [2] was found to be 1.06 ± 0.087. For the same molecule, the “fraction of imaged embryos annotated” value in assay [3] amounted to 0.75. Moreover, in assay [4], the “pronephric angle neck segment” value was 1.051 ± 0.0085.
The corresponding values for `OCCN1CCN(CC/C=C2/c3ccccc3Sc3ccc(Cl)cc32)CC1` [Zuclopenthixol dihydrochloride] are 1.17 ± 0.21, 0.97247 ± 0.0005, 0.833 and 1.01 ± 0.039.
Molecule `COc1cc(NS(=O)(=O)c2ccc(N)cc2)nc(OC)n1` [Sulfadimethoxine] yielded a glomerular separation in assay [1] of 1.02 ± 0.48. Further, in assay [2], the glomerular width came to 1.04 ± 0.014. The “fraction of imaged embryos annotated” value in assay [3] amounted to 1. Further, the “pronephric angle neck segment” value in assay [4] was determined as 1.01 ± 0.021.
In assay [1], `N[C@@H]1CCCCN(c2c(F)cc3c(=O)c(C(=O)O)cn(C4CC4)c3c2Cl)C1` [Besifloxacin hydrochloride] gave a glomerular separation of 0.997 ± 0.35. The molecule also showed a glomerular width in assay [2] of 1.02 ± 0.033. For the same molecule, in assay [3], the “fraction of imaged embryos annotated” value came out at 0.833. Further, the “pronephric angle neck segment” value in assay [4] was 1.02 ± 0.018.
Turning to `Cc1cc(C2CCCCC2)n(O)c(=O)c1` [Ciclopirox ethanolamine], the glomerular separation in assay [1] was 6.61 ± 0.93. In addition, the glomerular width in assay [2] was found to be 0.503 ± 0.058. Besides, the “fraction of imaged embryos annotated” value in assay [3] came to 0. Also, the “pronephric angle neck segment” value in assay [4] came out at 1.68 ± 0.05.
In assay [1], `COCCOC(=O)C1=C(C)NC(C)=C(C(=O)OC/C=C/c2ccccc2)C1c1cccc([N+](=O)[O-])c1` (stereo not given) [Cilnidipine] had a glomerular separation of 3.85 ± 1.1. The molecule further displayed a glomerular width in assay [2] of 0.735 ± 0.012. In addition, in assay [3], the “fraction of imaged embryos annotated” value was found to be 0. The “pronephric angle neck segment” value in assay [4] is 1.248 ± 0.0032.
Take `CC(C)NCC(O)c1cc(O)cc(O)c1` (stereo not given) [Metaproterenol sulfate, orciprenaline sulfate]: the glomerular separation in assay [1] was 1.08 ± 0.74. In addition, the glomerular width in assay [2] was 1.02 ± 0.014. Moreover, the “fraction of imaged embryos annotated” value in assay [3] stood at 0.909. Further, in assay [4], the “pronephric angle neck segment” value is 1.08 ± 0.07.
`CC(C)(C(=O)O)c1ccc(C(O)CCCN2CCC(C(O)(c3ccccc3)c3ccccc3)CC2)cc1` (stereo not given) [Fexofenadine hydrochloride] yielded a glomerular separation in assay [1] of 0.859 ± 0.33. Further, in assay [2], the glomerular width was 1.12 ± 0.028. The “fraction of imaged embryos annotated” value in assay [3] stood at 0.833. Besides, the “pronephric angle neck segment” value in assay [4] stood at 0.956 ± 0.033.
For `CCN(CC)CCOC(=O)C(c1ccccc1)c1ccccc1` [Adiphenine hydrochloride], in that order: 1.14 ± 0.47, 0.979 ± 0.026, 0.917 and 0.98401 ± 0.00017.
As to `COC(=O)C1=C(C)NC(C)=C(C(=O)OC(C)C)C1c1cccc2nonc12` (stereo not given) [Isradipine], in assay [1], the glomerular separation amounted to 4.38 ± 1.4. In assay [2], the glomerular width was 0.666 ± 0.037. The “fraction of imaged embryos annotated” value in assay [3] was 0. Further, the “pronephric angle neck segment” value in assay [4] worked out at 1.007 ± 0.0069.
`Cc1c(NC(C)C)c(=O)n(-c2ccccc2)n1C` [Isopyrin hydrochloride] displayed a glomerular separation in assay [1] of 1.1 ± 0.6. Besides, the glomerular width in assay [2] is 1.04 ± 0.016. Also, the “fraction of imaged embryos annotated” value in assay [3] is 0.917. Besides, the “pronephric angle neck segment” value in assay [4] worked out at 0.974 ± 0.022.
For the molecule `COc1cc(C(=O)N2CCOCC2)cc(OC)c1OC` [Trimetozine], the glomerular separation in assay [1] worked out at 1.03 ± 0.47. This molecule had a glomerular width in assay [2] of 0.984 ± 0.065. Further, the “fraction of imaged embryos annotated” value in assay [3] amounted to 0.917. Besides, the “pronephric angle neck segment” value in assay [4] is 1.01 ± 0.06.
As to `Brc1c(NC2=NCCN2)ccc2nccnc12` [Brimonidine L-Tartrate], the glomerular separation in assay [1] turned out to be 0.614 ± 0.22. The glomerular width in assay [2] worked out at 1.11 ± 0.043. Further, the “fraction of imaged embryos annotated” value in assay [3] turned out to be 1. In assay [4], the “pronephric angle neck segment” value was 0.993 ± 0.1.
The corresponding values for `COc1cccc2c1C(=O)c1c(O)c3c(c(O)c1C2=O)C[C@@](O)(C(C)=O)C[C@@H]3O[C@H]1C[C@H](N)[C@H](O)[C@H](C)O1` [Daunorubicin hydrochloride] are 0.979 ± 0.36, 1.03 ± 0.019, 0.917 and 1.04 ± 0.025.
`CCN(CC)C(C)CN1c2ccccc2Sc2ccccc21` (stereo not given) [Ethopropazine hydrochloride] displayed a glomerular separation in assay [1] of 0.571 ± 0.084. Further, in assay [2], the glomerular width amounted to 1.03 ± 0.035. Further, in assay [3], the “fraction of imaged embryos annotated” value came to 0.917. Further, in assay [4], the “pronephric angle neck segment” value was 1 ± 0.029.
`CCCCC1=NC2(CCCC2)C(=O)N1Cc1ccc(-c2ccccc2-c2nnn[nH]2)cc1` [Irbesartan]: the glomerular separation in assay [1] was 3.04 ± 1.1. Besides, the glomerular width in assay [2] turned out to be 0.56 ± 0.11. For the same molecule, the “fraction of imaged embryos annotated” value in assay [3] came to 0.75. The “pronephric angle neck segment” value in assay [4] came to 1.1 ± 0.022.
`CC(=O)OCC(=O)[C@@]1(O)CC[C@H]2[C@@H]3CCC4=CC(=O)CC[C@]4(C)[C@@]3(F)[C@@H](O)C[C@@]21C` [Fludrocortisone acetate]: the glomerular separation in assay [1] worked out at 1.6 ± 0.63. The glomerular width in assay [2] amounted to 1.23 ± 0.023. Moreover, the “fraction of imaged embryos annotated” value in assay [3] was determined as 0.583. Besides, the “pronephric angle neck segment” value in assay [4] is 1.18 ± 0.16.
In assay [1], `CCCOc1ccccc1-c1nc2[nH]nnc2c(=O)[nH]1` [Zaprinast] returned a glomerular separation of 1.56 ± 0.95. Also, the glomerular width in assay [2] is 0.99 ± 0.074. Moreover, the “fraction of imaged embryos annotated” value in assay [3] was determined as 0.727. In addition, the “pronephric angle neck segment” value in assay [4] came to 1.08 ± 0.12.
For `C[C@]12CC[C@@H]3c4ccc(O)cc4CC[C@H]3[C@@H]1CCC2=O` [Estrone], in that order: 0.922 ± 0.35, 0.983 ± 0.0046, 1 and 1.05 ± 0.019.
`Cn1c(=O)c2nc[nH]c2n(C)c1=O` [Theophylline monohydrate] showed a glomerular separation in assay [1] of 0.92 ± 0.21. The same molecule displayed a glomerular width in assay [2] of 0.999 ± 0.047. In addition, the “fraction of imaged embryos annotated” value in assay [3] amounted to 1. In addition, the “pronephric angle neck segment” value in assay [4] worked out at 1 ± 0.011.
Molecule `C(=C\c1ccccc1)/CN1CCN(C(c2ccccc2)c2ccccc2)CC1` [Cinnarizine] returned a glomerular separation in assay [1] of 1.15 ± 0.31. The glomerular width in assay [2] is 1.03 ± 0.024. Further, in assay [3], the “fraction of imaged embryos annotated” value was 0.75. Besides, in assay [4], the “pronephric angle neck segment” value amounted to 0.995 ± 0.045.
